Laboratory results reported in PubChem BioAssay (NCATS).
Records with an inconclusive call do not appear. Activity calls are given as the source filed them. Calls follow the shape of the dose curve; as a rule, active = well fitted curve in the direction sought with a large enough effect; inconclusive = small, poorly fitted or top-dose-only effect, or another doubt; inactive = no such curve, though single readings can be large; an effect the other way counts as inactive or inconclusive.

Assays:
[1] = biological target: Rap guanine nucleotide exchange factor 3 (Homo sapiens) (UniProt O95398); test: Confirmatory qHTS for agonist of cAMP-regulated guanine nucleotide exchange factor 3 (EPAC1) (AID 1645881); also: nearly all actives have a fitted effect of over 75% in size; also: potency is read from the fitted curve at half-maximal effect;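 as to activation: EPAC1 catalysed release of BODIPY-GDP from Rap1B seen as fluorescence loss; 100% = effect of cAMP agonist control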
[2] = biological target: Rap guanine nucleotide exchange factor 4 (Homo sapiens) (UniProt Q8WZA2); test: Confirmatory qHTS for agonist of cAMP-regulated guanine nucleotide exchange factor 4 (EPAC2) (AID 1645884);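 also: nucleotide exchange releases bodipy-GDP from Rap1 and this lowers its fluorescence; % is scaled to controls: 0 for no effect and ±100 for the full control effect; nearly all actives have a fitted effect of over 65% in size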
[3] = biological target: Rap guanine nucleotide exchange factor 4 (Homo sapiens) (UniProt Q8WZA2); test: Confirmatory qHTS for antagonist of cAMP-regulated guanine nucleotide exchange factor 4 (EPAC2) (AID 1645885); also: nearly all actives have a fitted effect of over 25% in size; also: potency is read from the fitted curve at half-maximal effect; as to activity change, negative = inhibition: % is scaled to controls: 0 for no effect and ±100 for the full control effect
[4] = biological target: Rap guanine nucleotide exchange factor 3 (Homo sapiens) (UniProt O95398); test: Counterscreen qHTS for antagonist of cAMP-regulated guanine nucleotide exchange factor 3 (EPAC1) (AID 1645888);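 also: fluorescence loss as bound BODIPY-GDP is released from Rap1B; % of control where 0% means no effect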
Procedure, shortened: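 Measured: fluorescence of BODIPY-GDP bound to Rap1B, which falls as exchange proceeds. Conditions include 50 uM competing GDP, 5 and 30 min reads, and a later cAMP challenge for antagonist detection.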

Rap guanine nucleotide exchange factor 4 (Homo sapiens), sequence (Q8WZA2 whole entry, looked up): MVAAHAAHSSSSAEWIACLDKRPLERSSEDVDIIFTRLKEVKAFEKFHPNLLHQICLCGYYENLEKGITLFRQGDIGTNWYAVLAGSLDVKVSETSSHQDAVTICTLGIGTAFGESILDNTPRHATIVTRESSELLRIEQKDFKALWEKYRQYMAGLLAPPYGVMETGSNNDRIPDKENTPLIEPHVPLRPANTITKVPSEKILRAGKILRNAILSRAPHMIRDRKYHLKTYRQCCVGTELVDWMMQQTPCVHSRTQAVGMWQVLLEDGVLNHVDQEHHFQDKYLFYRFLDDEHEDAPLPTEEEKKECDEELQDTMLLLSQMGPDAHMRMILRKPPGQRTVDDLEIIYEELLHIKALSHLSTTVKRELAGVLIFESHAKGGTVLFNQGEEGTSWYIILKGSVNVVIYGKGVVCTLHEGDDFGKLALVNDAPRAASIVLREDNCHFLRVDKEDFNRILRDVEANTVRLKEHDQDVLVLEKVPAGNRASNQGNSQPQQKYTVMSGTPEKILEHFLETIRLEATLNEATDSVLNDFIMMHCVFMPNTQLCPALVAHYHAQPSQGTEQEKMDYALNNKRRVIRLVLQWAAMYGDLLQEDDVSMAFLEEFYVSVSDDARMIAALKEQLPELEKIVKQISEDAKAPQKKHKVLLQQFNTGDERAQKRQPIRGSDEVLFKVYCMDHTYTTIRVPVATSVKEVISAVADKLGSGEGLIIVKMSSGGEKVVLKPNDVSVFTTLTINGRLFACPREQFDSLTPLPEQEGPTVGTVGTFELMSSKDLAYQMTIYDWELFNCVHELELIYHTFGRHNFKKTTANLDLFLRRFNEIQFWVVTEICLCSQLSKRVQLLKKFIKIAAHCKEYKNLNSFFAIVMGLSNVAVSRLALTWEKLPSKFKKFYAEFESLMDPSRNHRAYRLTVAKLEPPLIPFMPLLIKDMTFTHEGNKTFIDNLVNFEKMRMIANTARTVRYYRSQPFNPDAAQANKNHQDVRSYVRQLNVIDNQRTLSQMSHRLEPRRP
Rap guanine nucleotide exchange factor 3 (Homo sapiens), sequence (O95398 whole entry, looked up): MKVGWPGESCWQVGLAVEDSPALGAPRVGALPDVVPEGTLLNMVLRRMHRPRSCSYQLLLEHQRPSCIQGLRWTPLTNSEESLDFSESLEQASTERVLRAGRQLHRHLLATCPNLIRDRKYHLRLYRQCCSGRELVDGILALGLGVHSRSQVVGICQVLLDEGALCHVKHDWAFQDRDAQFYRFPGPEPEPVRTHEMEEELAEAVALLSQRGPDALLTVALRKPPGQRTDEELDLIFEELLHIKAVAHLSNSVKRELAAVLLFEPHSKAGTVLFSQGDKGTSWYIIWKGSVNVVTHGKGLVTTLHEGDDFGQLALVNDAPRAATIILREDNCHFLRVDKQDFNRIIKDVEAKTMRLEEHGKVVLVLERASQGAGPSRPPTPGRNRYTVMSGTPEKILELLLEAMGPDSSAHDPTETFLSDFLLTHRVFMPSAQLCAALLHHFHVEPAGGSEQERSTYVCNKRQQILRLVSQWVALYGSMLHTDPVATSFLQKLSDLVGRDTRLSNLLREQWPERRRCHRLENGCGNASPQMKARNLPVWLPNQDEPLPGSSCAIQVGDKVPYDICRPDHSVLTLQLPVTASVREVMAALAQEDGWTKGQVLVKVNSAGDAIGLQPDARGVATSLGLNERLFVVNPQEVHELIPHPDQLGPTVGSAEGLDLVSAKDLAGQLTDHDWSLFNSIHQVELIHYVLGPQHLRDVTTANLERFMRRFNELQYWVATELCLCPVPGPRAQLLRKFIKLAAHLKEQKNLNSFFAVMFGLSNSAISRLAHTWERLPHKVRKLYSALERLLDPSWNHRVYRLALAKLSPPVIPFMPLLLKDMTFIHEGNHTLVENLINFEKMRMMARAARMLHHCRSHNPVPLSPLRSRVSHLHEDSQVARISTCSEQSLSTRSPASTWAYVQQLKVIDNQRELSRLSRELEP

CC1CC(C)CN(C(=O)c2ccc3c(c2)N(Cc2ccccc2)CCS3)C1 (centres undefined)
inactive: Potency [1] | activation [2] 14.1% [at 17.1 µM, percent relative to cAMP agonist control] | Potency [3] | activity change, negative = inhibition [4] 1.99% [at 30.8 µM]

COCCCNC(=O)C[C@@H]1C[C@@]2(C(=O)OC)CCCCC=C2N(Cc2cccc3ccccc23)C1=O
inactive: Potency [1] | activation [2] 3.32% [at 17.1 µM, percent relative to cAMP agonist control] | Potency [3] | activity change, negative = inhibition [4] -43.8% [at 30.8 µM]

Cn1c(=O)c2c(-c3ccccc3Br)n(Cc3ccccc3)cc2n(C)c1=O
inactive: Potency [1] | Potency [2] | Potency [3] | Potency [4]

O=C1CS(=O)(=O)N(Cc2cccc(F)c2)c2ccc(Br)cc21
inactive: Potency [1] | Potency [2] | Potency [3] | Potency [4]

CCOc1ccc(C(=O)N2CC(=O)Nc3ccc(C)cc3C2c2ccc(F)cc2)cc1OCC (centres undefined)
inactive: Potency [1] | Potency [2] | outcome [3] inactive [at 12.7 µM] | Potency [4]

CC(C)=CCC[C@H](C)C[C@@H]1Cc2[nH][nH]c(=O)c2[C@@H](c2ccc(F)cc2)O1
inactive: Potency [1] | activation [2] 5.46% [at 17.1 µM, percent relative to cAMP agonist control] | Potency [3] | activity change, negative = inhibition [4] -22.9% [at 30.8 µM]

Oc1cccc(C=Nc2cccc3ccccc23)c1O
inactive: Potency [1] | Potency [2] | Potency [3] | Potency [4]

Nc1c2c(=O)[nH]c(O)cc2nn1-c1ccccc1
inactive: Potency [1] | Potency [2] | Potency [3] | Potency [4]

C#Cc1ccc([C@@H]2C=C(C(=O)OCC=C)O[C@H](OCc3ccc(CO)cc3)C2)cc1
inactive: Potency [1] | activation [2] -0.524% [at 17.1 µM, percent relative to cAMP agonist control] | Potency [3] | activity change, negative = inhibition [4] -8.75% [at 30.8 µM]

Cn1c(SCC(=O)c2cc(Cl)c(Cl)s2)nnc1-c1ccco1
inactive: Potency [1] | Potency [2] | Potency [3] | Potency [4]

Nc1ccc2ccc(O)cc2c1
inactive: Potency [1] | activation [2] 14.1% [at 17.1 µM, percent relative to cAMP agonist control] | Potency [3] | activity change, negative = inhibition [4] -3.65% [at 30.8 µM]

COc1ccccc1C(C(=O)c1ccccc1)c1ccc(O)cc1 (centres undefined)
inactive: Potency [1] | activation [2] 3.15% [at 17.1 µM, percent relative to cAMP agonist control] | Potency [3] | activity change, negative = inhibition [4] -22.7% [at 30.8 µM]

Cc1cccc(-n2ccnc2SCC(=O)Nc2ccc(F)cc2F)c1C
inactive: Potency [1] | Potency [2] | Potency [3] | Potency [4]

O=C(OCC1OC(n2ncc(=O)[nH]c2=O)C(OC(=O)c2ccccc2)C1OC(=O)c1ccccc1)c1ccccc1 (centres undefined)
inactive: Potency [1] | activation [2] 0.888% [at 17.1 µM, percent relative to cAMP agonist control] | Potency [3] | activity change, negative = inhibition [4] -8.49% [at 30.8 µM]

COc1ccc2c(c1)Cc1sc(NC(=O)c3ccccc3C)nc1-2
inactive: Potency [1] | Potency [2] | Potency [3] | Potency [4]

NC(=O)[C@H]1CC2(CC(c3cccc(NC(=O)[C@H]4CCC(=O)N4)c3)=NO2)CN1C(=O)c1ccccc1 (some centres undefined)
inactive: Potency [1] | Potency [2] | Potency [3] | Potency [4]

CCCC1=C/C(=C/c2ccc(-c3ccccc3OC)o2)C(=O)O1
inactive: Potency [1] | activation [2] 1.16% [at 17.1 µM, percent relative to cAMP agonist control] | Potency [3] | activity change, negative = inhibition [4] -9.78% [at 30.8 µM]

CCC(CO)n1c(SCc2cc([N+](=O)[O-])cc3c2OCOC3)nc2ccccc2c1=O (centres undefined)
inactive: Potency [1] | activation [2] 10.3% [at 17.1 µM, percent relative to cAMP agonist control] | Potency [3] | activity change, negative = inhibition [4] 19.8% [at 30.8 µM]

COc1cccc(C(=O)Nc2ccc(NC(=O)c3ccco3)c(Cl)c2)c1
inactive: Potency [1] | activation [2] 0% [at 17.1 µM, percent relative to cAMP agonist control] | Potency [3] | activity change, negative = inhibition [4] -46.5% [at 30.8 µM]

Cc1ccc(OCC(=O)Nc2ccc(C)c(S(=O)(=O)N3CCCCCC3)c2)c([N+](=O)[O-])n1
inactive: Potency [1] | Potency [2] | Potency [3] | Potency [4]

O=C(Nc1ccccc1)C1=C(O)CC(c2ccc(Cl)cc2)N2CCN=C12 (centres undefined)
inactive: Potency [1] | Potency [2] | Potency [3] | Potency [4]

Clc1ccc(C(c2ccccc2)c2c[nH]c3ccccc23)s1 (centres undefined)
inactive: Potency [1] | Potency [2] | Potency [3] | Potency [4]

CCOC(=O)C1=CCN(S(=O)(=O)c2ccccc2Cl)C1c1ccc(Cl)c(Cl)c1 (centres undefined)
inactive: Potency [1] | activation [2] 4.1% [at 17.1 µM, percent relative to cAMP agonist control] | Potency [3] | activity change, negative = inhibition [4] -3.01% [at 30.8 µM]

O=C(N/N=C/c1c(O)ccc2ccccc12)c1[nH]ncc1Br
inactive: Potency [1] | Potency [2] | Potency [3] | Potency [4]

Cc1ccc(C(=O)c2cn(Cc3cccc(F)c3)c3nc(C)ccc3c2=O)cc1
inactive: Potency [1] | Potency [2] | Potency [3] | Potency [4]

O=C(N/N=C/c1ccc(O)c(O)c1)c1ccc(CSc2cccc3cccnc23)cc1
inactive: Potency [1] | activation [2] 14.6% [at 17.1 µM, percent relative to cAMP agonist control] | Potency [3] | activity change, negative = inhibition [4] 41.8% [at 30.8 µM]

O=C(Nc1cc(S(=O)(=O)Nc2ccc(Cl)cc2)ccc1O)c1ccc(S(=O)(=O)N2CCCCCC2)cc1
inactive: Potency [1] | Potency [2] | Potency [3] | Potency [4]

O=C(Nc1ccc(S(=O)(=O)Nc2nccs2)cc1)c1cc(-c2ccccn2)nc2ccccc12
inactive: Potency [1] | activation [2] 4.2% [at 17.1 µM, percent relative to cAMP agonist control] | Potency [3] | activity change, negative = inhibition [4] -7.32% [at 30.8 µM]

Cc1cccc(Nc2nnc(-c3ccc(N4CCOCC4)c([N+](=O)[O-])c3)c3ccccc23)c1
inactive: Potency [1] | Potency [2] | Potency [3] | Potency [4]

COc1ccc2oc(=O)c(-c3nnc(NCc4ccco4)s3)cc2c1
inactive: Potency [1] | activation [2] 7.34% [at 17.1 µM, percent relative to cAMP agonist control] | Potency [3] | activity change, negative = inhibition [4] 15.5% [at 30.8 µM]

CCC(C)Cn1c(O)cc2nn(-c3nc4ccccc4s3)c(=O)c-2c1C (centres undefined)
inactive: Potency [1] | activation [2] -0.693% [at 17.1 µM, percent relative to cAMP agonist control] | Potency [3] | activity change, negative = inhibition [4] -16.7% [at 30.8 µM]

CCCCN1CC(c2nc3ccccc3n2CCCCOc2cc(C)ccc2C)CC1=O (centres undefined)
inactive: Potency [1] | Potency [2] | Potency [3] | Potency [4]

COc1cc(OC)cc(C(=O)Nc2ccc(NC(=O)c3ccco3)c(Cl)c2)c1
inactive: Potency [1] | Potency [2] | Potency [3] | Potency [4]

COc1ccc(OC)c(Nc2cc3ccccc3c(=O)[nH]2)c1
inactive: Potency [1] | Potency [2] | Potency [3] | Potency [4]

COc1ccc(NC(=S)N(CCCN2CCOCC2)C(C)c2cc3cccc(OC)c3o2)cc1 (centres undefined)
inactive: Potency [1] | Potency [2] | Potency [3] | Potency [4]

COc1ccccc1[C@]1(C)ON(c2ccccc2C(F)(F)F)C1=O
inactive: Potency [1] | Potency [2] | Potency [3] | Potency [4]

Cc1ccc(N(Cc2cccs2)C(=O)c2ccc(Br)o2)cc1
inactive: Potency [1] | Potency [2] | Potency [3] | Potency [4]

CN(C)S(=O)(=O)c1cccc(COC(=O)Cc2c(F)cccc2Cl)c1
inactive: Potency [1] | Potency [2] | Potency [3] | Potency [4]

COc1ccc(C(=O)N(Cc2ccco2)Cc2ccc(C)o2)cc1
inactive: Potency [1] | Potency [2] | Potency [3] | Potency [4]

Oc1ccc2ccccc2c1/C=N/c1nc2c(s1)CCCC2
inactive: Potency [1] | Potency [2] | Potency [3] | Potency [4]

CCN(CC)CC#CC(OC)(c1ccccc1)c1ccccc1
inactive: Potency [1] | Potency [2] | Potency [3] | Potency [4]

Cc1ccc(C)c(-c2ccc(=O)n(Cc3c(F)cccc3Cl)n2)c1
inactive: Potency [1] | Potency [2] | Potency [3] | Potency [4]

O=C(O)CC/C(=C/c1cccc(NC(=O)c2ccccc2Cl)c1)c1nc2ccccc2s1
inactive: Potency [2] | Potency [3] | Potency [4]
active: Potency [1] 100 µM

O=C(NCc1ccccc1)C(c1ccccc1)n1c(=O)c(-c2ccco2)nc2ccccc21 (centres undefined)
inactive: Potency [1] | activation [2] 3.56% [at 17.1 µM, percent relative to cAMP agonist control] | Potency [3] | activity change, negative = inhibition [4] 5.07% [at 30.8 µM]

CCOc1cccc(CNc2ccc(O)cc2)c1OCc1ccc(Cl)cc1
inactive: Potency [1] | Potency [2] | Potency [3] | Potency [4]

CC(C)c1ccc(/C=C/C(=O)Nc2ccc(CN3CCOCC3)cc2)cc1
inactive: Potency [1] | Potency [2] | Potency [4]
active: Potency [3] 95.3 µM

COc1ccc(/C=N/NC(=O)c2[nH]c3ccc(Br)cc3c2-c2ccccc2)c(C(=O)O)c1OC
inactive: Potency [1] | activation [2] 2.8% [at 17.1 µM, percent relative to cAMP agonist control] | Potency [3] | activity change, negative = inhibition [4] 0.744% [at 30.8 µM]

CCOC(=O)C1CCN(c2c(C(=O)c3ccc(C)cc3)cnc3ccc(F)cc23)CC1
inactive: Potency [1] | Potency [2] | Potency [3] | Potency [4]

COc1ccc(-c2cc(C(F)(F)F)c3c(n2)sc2c(O)cc(=O)[nH]c23)c(OC)c1
inactive: Potency [1] | Potency [2] | Potency [3] | Potency [4]

COc1ccccc1N1CSC2=C(C#N)C(c3ccc(SC)cc3)CC(=O)N2C1 (centres undefined)
inactive: Potency [1] | activation [2] 7.57% [at 17.1 µM, percent relative to cAMP agonist control] | Potency [3] | activity change, negative = inhibition [4] -2.77% [at 30.8 µM]

Nc1ccccc1C(=O)NNc1c2ccccc2nc2ccccc12
inactive: Potency [1] | Potency [2] | Potency [3] | Potency [4]
